# High-throughput results (PubChem BioAssay)
# dFosB act: activators of mouse delta FosB homodimer | P13346 | purified delta FosB, TAMRA-CDK5 oligo fluorescence polarization; percent of positive-control signal above neutral wells | 340,000 compounds, 0.99% hits | AID 493131 | activation, % at 25 µM;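 active means mean activation above about 17%, with every replicate also reaching it, limit read from the data, passing the limit was not always enough; inconclusive means only one of the two conditions met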
# Target sequence (P13346 whole entry, looked up): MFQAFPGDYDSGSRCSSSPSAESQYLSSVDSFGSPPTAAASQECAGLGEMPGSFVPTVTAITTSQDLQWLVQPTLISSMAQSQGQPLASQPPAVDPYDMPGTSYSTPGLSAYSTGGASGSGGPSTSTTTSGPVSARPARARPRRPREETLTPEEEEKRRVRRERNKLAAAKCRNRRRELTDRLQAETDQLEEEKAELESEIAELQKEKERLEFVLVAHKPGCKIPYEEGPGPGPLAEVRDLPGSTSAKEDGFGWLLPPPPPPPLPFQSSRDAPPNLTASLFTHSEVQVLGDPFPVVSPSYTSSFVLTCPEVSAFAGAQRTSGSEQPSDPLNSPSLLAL
# SIRT5 inh: inhibitors of human sirtuin-5 desuccinylase; Q9NXA8; Purified SirT5, succinyl-peptide AMC, trypsin-coupled fluorescence; inhibition, % at 15 µM; 330,000 compounds, 1.1% hits; in the data active means inhibition above about 15%; inconclusive means no clear call, values can overlap the other calls
# Target sequence (Q9NXA8 whole entry, looked up): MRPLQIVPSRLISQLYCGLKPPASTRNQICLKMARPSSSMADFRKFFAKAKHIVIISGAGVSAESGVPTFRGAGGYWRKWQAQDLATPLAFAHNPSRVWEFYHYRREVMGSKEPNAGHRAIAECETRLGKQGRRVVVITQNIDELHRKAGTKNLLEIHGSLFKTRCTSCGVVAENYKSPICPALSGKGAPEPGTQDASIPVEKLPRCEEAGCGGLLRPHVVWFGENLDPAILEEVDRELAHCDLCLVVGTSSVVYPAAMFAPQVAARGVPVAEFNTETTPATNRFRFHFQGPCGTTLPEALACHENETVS
# PvdQ inh: blocks Pseudomonas aeruginosa PvdQ acylase activity; AID 488965; 340,000 compounds, 0.063% hits; inhibition, % at 10 µM; purified PvdQ acylase, fluorescence plate reader; in the data active means inhibition above about 30%, passing the limit was not always enough; inconclusive means no clear call, values can overlap the other calls;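 further: 0% = vehicle neutral wells and 100% = reference inhibitor wells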
# FGF22 binding: FGF22 (human) thermal shift binding. recombinant FGF22 thermal shift, SYPRO orange fluorescence; percent of sucrose octasulfate shift, DMSO zero. AID 651658. 340,000 compounds, 1.5% hits. activity (Tm shift, normalised), % at 9.99 µM. Q9HCT0;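 active means mean Tm shift, scaled 0 neutral to 100 positive control, at about 1.3% or above, every replicate too, limit read from the data; inconclusive means no clear call, values can overlap the other calls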
# CDK5 p35 inh: CDK5/p35 (human) kinase inhibition | Recombinant CDK5/p35, ADP-Glo luminescence, 60 min | Q00535+Q15078 | AID 488839 | inhibition, % at 10 µM | 330,000 compounds, 0.01% hits;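 active means highest replicate inhibition of at least 50% and at least 75% of replicates reaching 50%; inconclusive means only one of the two criteria met; inactive means both criteria failed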;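 further: plate controls were DMSO neutral control for no effect and GW8510 at 10 µM for full effect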
# PglD inh: inhibitors of Campylobacter jejuni PglD acetyltransferase | purified PglD enzyme, DTNB colorimetric CoA detection | inhibition, % at 12.5 µM | AID 602405 | 360,000 compounds, 0.098% hits; in the data active means inhibition above about 16%, passing the limit was not always enough; inconclusive means no clear call, values can overlap the other calls
# The depositor's hits bear a star; ? = inconclusive; / = not tested or not shown. Rows were chosen to be rich in hits. Some 2.8% of all compounds tested hit in one or more screens of this group.
SMILES,dFosB act,SIRT5 inh,PvdQ inh,FGF22 binding,CDK5 p35 inh,PglD inh
CC(C)CCNC(=O)c1cccc(Cl)c1,1,/,39*,/,1,-7
O=C(CCN1CCCCC1)NNC(=S)NC(=O)c1ccc(Br)cc1,-2,-5,-2,43*,0,/
O=C(CSc1nnnn1C1CC1)Nc1cc(S(=O)(=O)N2CCCC2)ccc1Cl,-9,1,-7,43*,2,-2
Cc1nonc1CN(C)C(=O)CC1C(=O)NCCN1Cc1c(F)cccc1Cl (configuration not stated),1,-1,-9,0,2,14
Cc1cccc(Cc2c(C)[nH]c(=O)c(C#N)c2C)c1,-5,-2,-15,43*,-1,/
CCO/C=C1/C(=O)N(c2ccccc2OC)C(=O)c2ccccc21,-6,4,-14,0,1,2
CSc1ccccc1C(=O)N1CCCCC1,0,20*,-7,0,-1,/
Clc1ccccc1CSc1nnc(-c2ccncc2)o1,-3,/,-7,/,1,3
C[C@H](NC(=O)[C@@H]1[C@@H](CO)[C@@H]2Cn3c(cccc3=O)[C@H]1N2Cc1ccccc1)c1ccccc1,/,19*,/,0,/,3
C=CCNC(=O)CC1C(=O)NCCN1Cc1ccc(-c2ccccc2)cc1 (configuration not stated),-1,4,-7,43*,5,/
O=C(c1ccc(Br)o1)N1CCN(c2ccc3nnc(-c4ccccc4)n3n2)CC1,-30,/,-3,0,-1,-6
O=C(C[C@H]1C[C@@H]2c3cc(NC(=O)Nc4ccc(C(F)(F)F)cc4)ccc3O[C@@H]2[C@@H](CO)O1)NCc1ccc2c(c1)OCO2,/,25*,/,1,/,1
COCCCn1c(SCC(=O)c2c(N)n(C3CC3)c(=O)[nH]c2=O)nnc1-c1ccccc1Cl,/,1,/,0,/,-1
CCCOc1ccc(N2C(=O)CC(N(CCc3ccc(OC)cc3)C(=O)/C=C/C(=O)O)C2=O)cc1 (configuration not stated),8,42*,2,0,-1,/
COc1cccc(C2=Nc3cccc4cccc(c34)N2)c1,8,1,-11,-1,3,-1
Cc1oc(-c2cccs2)nc1CN1CCN(CCC(C)C)C(CCO)C1 (configuration not stated),-3,17*,-12,0,-2,/
CCN(CC)c1ccc(/C=N/NC(=O)c2cccc(S(=O)(=O)N3CCOCC3)c2)c(O)c1,1,0,-1,43*,1,-1
COc1ccccc1NC(=O)CCCCC(=O)Nc1ccccc1OC,4,16*,7,0,0,3
CC(=O)N1CCCc2cc(S(=O)(=O)Nc3ccccc3C)ccc21,2,-4,-5,44*,-1,-4
Cc1ccc(C(=O)Nc2ccncc2)cc1[N+](=O)[O-],6,-1,-4,0,1,3
O=[N+]([O-])c1ccccc1CN1CCN(Cc2ccccn2)CC1,-2,3,-9,43*,1,/
O=C(N[C@@H]1CC[C@H](CCNS(=O)(=O)c2ccc(F)cc2)O[C@@H]1CO)C1CCC1,/,2,/,0,/,-3
Cc1ccc(C)c(N2C(=O)c3ccc(C(=O)Nc4ccccn4)cc3C2=O)c1,/,0,/,0,/,-4
O=C(C[C@H]1CC[C@H](NC(=O)c2ccncc2)[C@H](CO)O1)Nc1ccc(-c2ccccc2)cc1,/,-1,/,/,/,/
C[C@H]1CN([C@@H](C)CO)C(=O)Cc2cc(NC(=O)CCCCCC(=O)Nc3ccccc3N)ccc2O[C@H]1CN(C)C,/,/,/,0,/,15
SMILES,dFosB act,SIRT5 inh,PvdQ inh,FGF22 binding,CDK5 p35 inh,PglD inh
C=C(C)c1cccc(C(C)(C)NC(=O)Nc2ccc(OC)cc2)c1,-2,-2,-11,43*,0,-1
COc1ccc(NC(=O)c2ccc(-c3ccc(OC)cc3)s2)cc1,-3,-3,6,43*,6,/
COc1cc(/C=N/NC(=O)Cc2ccccc2)ccc1Oc1ccc([N+](=O)[O-])cc1[N+](=O)[O-],-18,-9,4,42,-1,/
COc1ccc(NC(=O)c2ccc(NC(=O)CN3CCN(c4ccc(O)cc4)CC3)cc2)cc1,-8,0,-6,0,2,-1
O=C(O)c1ccc(NS(=O)(=O)c2ccc3c(c2)C2C=CCC2C(c2ccccc2F)N3)cc1 (configuration not stated),-12,51*,-8,/,-17,/
CCOc1ccc(S(=O)(=O)Nc2ccc3c(c2)OCO3)c2cccnc12,-7,/,7,/,0,4
COc1ccc2c3c(n(C)c2c1)[C@@H](CO)N(C(=O)Cc1ccccn1)CC31CN(CC2CCCC2)C1,/,/,/,0,/,/
C[C@@H]1CN([C@H](C)CO)C(=O)c2cc(N(C)C)ccc2O[C@@H]1CN(C)Cc1ccncc1,/,5,/,-1,/,1
C[C@H](CO)N1C[C@H](C)[C@H](CN(C)C(=O)CCN(C)C)OCc2ccccc2-c2ccccc2C1=O,/,-4,/,1,/,-2
Cn1c(N)c(C(=O)COC(=O)C2CCCC2)c(=O)n(C)c1=O,0,-2,-10,43*,0,/
Cc1noc(C)c1NC(=O)Nc1ccc2c(c1)C(=O)N([C@H](C)CO)C[C@@H](C)[C@H](CN(C)CC1CCCCC1)OCCCC[C@@H](C)O2,/,-7,/,0,/,-1
C[C@H]1CN([C@@H](C)CO)S(=O)(=O)c2ccc(-c3cccc(F)c3)cc2O[C@H]1CN(C)CC1CC1,/,2,/,0,/,1
CCNC(=O)C[C@@H]1CC[C@@H](NC(=O)C2CCOCC2)[C@@H](CO)O1,/,-1,/,0,/,2
CCn1ccnc1CN(C)C(=O)CC1C(=O)NCCN1Cc1c(F)cccc1Cl (configuration not stated),-2,19*,-8,1,-1,0
COC(=O)C[C@@H]1C[C@H]2c3cc(NS(=O)(=O)c4ccc(OC)cc4)ccc3O[C@H]2[C@H](CO)O1,/,/,/,0,/,-2
O=C(O)C1=CCC(c2ccc(Cl)c(Cl)c2)N(S(=O)(=O)c2ccc(F)cc2)C1c1cccc(F)c1 (configuration not stated),/,/,/,43*,/,/
COc1cc(/C=N/Nc2ccc(C(F)(F)F)cn2)ccc1O,-4,-2,-5,1,17,/
COc1ccc(S(=O)(=O)CC(=O)Nc2ccccc2Cl)cc1,2,-1,5,43*,0,-5
CC(C)(C)OC(=O)N1CCC[C@@H]1C(=O)N1CCC[C@H]1C(=O)NCc1ccccc1,/,/,/,0,/,/
CC(=O)N1Cc2cc(C(=O)NCc3cc(F)cc(F)c3)nc(-c3cccc(C4=CCCC4)c3)c2[C@H]1CCO,/,15*,/,-1,/,/
COc1ccccc1N1CCN(CC(=O)NC(=O)NCc2ccccc2)CC1,/,/,/,43*,/,4
